Compound activity deposited in PubChem by National Center for Advancing Translational Sciences (NCATS).
Shown are actives, neighbours in structure and some others; about 3.8% of the full set was active somewhere.
B2AR arrestin ag: qHTS assay of beta-arrestin-biased ligands of beta2-adrenergic receptor: NCGC Sytravon Library Screen; HTLA Tango cells, beta-arrestin recruitment, luciferase luminescence, 18 h; Potency, µM (titrated, usually from 46.1 µM), most hits filed as activators; Beta-2 adrenergic receptor (Homo sapiens), P07550; 44,000 tested, under 10 active;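 further: potency means the concentration at half of the fitted maximal effect; 0% = DMSO and full agonism = EC100 isoproterenol or metaproterenol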
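Receptor–beta-arrestin recruitment read by tTA-responsive luciferase: compound titrations (up to 46 µM) incubated 18 h with Tango cells, then luminescent substrate 15 min at room temperature. Concentration-response fits classified by r2, efficacy and activity.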
DRV1 agonist: qHTS for Agonists of Human Resolvin D1 Receptor DRV1; Probable G-protein coupled receptor 32 (Homo sapiens), O75388; CHO-K1 GPR32 beta-arrestin PathHunter luminescence, 90 min; zero percent set by DMSO-only wells; activation, % at 76.9 µM; 48,000 compounds, 2.5% hits; AID 1346428, 2018;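 active means activation of at least 60% and not above a set upper limit, about 1 call in 100 departs from these limits; inconclusive means activation of 40% to 60%, or above that upper limit; inactive means activation under 40%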; further: 0% is about no effect
Target sequence (O75388 whole entry, looked up): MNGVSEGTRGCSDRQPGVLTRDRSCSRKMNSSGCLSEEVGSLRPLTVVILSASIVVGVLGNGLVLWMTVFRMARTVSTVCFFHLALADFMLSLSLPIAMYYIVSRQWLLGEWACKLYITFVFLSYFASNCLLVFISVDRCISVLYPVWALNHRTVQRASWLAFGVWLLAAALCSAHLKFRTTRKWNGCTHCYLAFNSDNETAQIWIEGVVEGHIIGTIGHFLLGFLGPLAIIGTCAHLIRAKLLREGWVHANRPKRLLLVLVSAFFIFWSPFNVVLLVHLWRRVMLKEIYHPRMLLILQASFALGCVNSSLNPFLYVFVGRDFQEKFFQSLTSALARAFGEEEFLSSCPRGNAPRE
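Step 1: seed CHO-K1 GPR32 beta-arrestin cells, 2,500/well, overnight at 37 °C. Step 2: add compounds, 90 min at 37 °C. Step 3: detection reagent, 1 h ambient, then luminescence.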
NTMT1 inh: Primary qHTS for Inhibitors of N-terminal methyltransferase 1 (NTMT1): MTaseGlo Assay; N-terminal Xaa-Pro-Lys N-methyltransferase 1 (Homo sapiens), Q9BV86; NTMT1 MTase-Glo SAH luminescence, purified enzyme; Potency, µM (titrated, usually from 114 µM), inactives show top-dose activity change, negative = inhibition, usual class: inhibitors; 59,000 compounds, 2.5% hits; AID 1645870, 2021;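 further: potency means the concentration at half of the fitted maximal effect; plate controls were DMSO vehicle for no effect and no enzyme for full effect; nearly all actives have a fitted effect of over 65% in size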
OvCa metastasis: Primary qHTS assay for Inhibitors of ovarian cancer metastasis using an organotypic tumor microenvironment (TME) model | 46,000 compounds, 0.1% hits | SKOV3ip1-GFP adhesion/invasion on 3D omental model, fluorescence | Potency, µM (top dose mostly 45.8 µM), without a hit: top-dose activity change, negative = inhibition, usual class: inhibitors;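 further: potency means the concentration at half of the fitted maximal effect; plate controls were DMSO wells for no effect and tomatine positive control wells for full effect; nearly all actives have a fitted effect of over 65% in size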
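A 3D layer of primary human omental fibroblasts, mesothelial cells, fibronectin and collagen I, grown 48 hr, received SKOV3ip1-GFP cells in serum-free medium plus compounds at 0.36-46 umol/L. After 2 hr RT and 16 hr 37 C, fixed adherent GFP cells were counted; normalized to DMSO and tomatine.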
TSG101-PTAP inh: qHTS Validation Assay for Inhibitors of HIV-1 Budding by Blocking the Interaction of PTAP/TSG101: Sytravon Library Screen. Fluorescence polarization, FITC-PTAP peptide/Tsg101, 20 min. Potency, µM (top dose mostly 115 µM), usual class: inhibitors. 44,000 tested, under 10 active. AID 1347069, 2019; further: potency means the concentration at half of the fitted maximal effect; 0% is about no effect
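qHTS FP binding, 20 min r.t.: 10 uM Tsg101 domain + 50 nM FITC-PTAP peptide, pH 7.5 HEPES buffer with TCEP and EDTA.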
GALK inh: qHTS Assay for Inhibitors of Human Galactokinase (GALK): NCGC Sytravon Library Screen; Potency, µM (doses to about 57.5 µM), for inactives: at the top dose activity, negative = inhibition, hits mostly inhibitors; 44,000 tested, under 10 active; AID 1347072, 2019; P51570; recombinant GALK, Kinase-Glo ATP luminescence, 1 h;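 further: plate controls were full GALK reaction for no effect and reaction lacking GALK for full effect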
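Reactions with and without enzyme served as controls. GALK at 5 nM phosphorylates 100 uM galactose using 35 uM ATP (HEPES pH 8.0, Mg2+) for 1 h at RT, with luminescence read 10 min after adding Kinase-Glo Plus.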
Active calls of the source: *; i = inactive; u = inconclusive; x = not tested or not shown; [ ] = another dose, or the depositor's remark. Unless noted, the call rests on the fitted dose curve; in most records, active means well fitted curve in the direction sought with a large enough effect; inconclusive means small, poorly fitted or top-dose-only effect, or another doubt; inactive means no such curve, though single readings can be large; an effect the other way counts as inactive or inconclusive.

SMILES	B2AR arrestin ag	DRV1 agonist	NTMT1 inh	OvCa metastasis	TSG101-PTAP inh	GALK inh
COc1ccccc1-c1nnc(SCC(=O)c2ccc(F)cc2)n1-c1ccccc1	i	69.9*	6.6%	-14.1%	i	0.0%
CC(C)n1nc(-c2ccc(NC(=O)Nc3cccc(C(F)(F)F)c3)cc2)c2c(N)ncnc21	x	x	2.2%	x	x	x
CN(C)C(=S)SC(=S)N(C)C	x	-15.0	25.1µM*	x	x	x
O=c1[nH]c(=O)n([C@H]2C[C@@H](O)[C@@H](CO)O2)cc1F	x	x	34.9%[57.5 µM]	0.4%	x	x
CN1CCC(c2c(O)cc(O)c3c(=O)cc(-c4ccccc4Cl)oc23)C(O)C1 (stereo unspecified)	x	x	35.5µM*	x	x	x
O=C(Cn1nc(N2CCN(c3ccccc3)CC2)ccc1=O)NCc1cccc(Cl)c1	i	120.5*	-13.0%	-1.5%	i	-0.2%
CCN1CCC(N(Cc2ccc(F)cc2)C(=O)Nc2cc(Cl)ccc2C(=O)OC)CC1	i	31.9	-17.0%	11.2µM*	i	7.0%
O=C(O)c1ccccc1-c1ccc(/C=c2\sc3nc4cc(Br)cnc4n3c2=O)o1	x	x	35.5µM*	x	x	x
Cc1ccc(-c2nc3ccccn3c2Nc2ccc3c(c2)OCCO3)o1	i	-3.5	15.8µM*	-5.8%	i	0.1%
CN(C)c1ccc(CNC(=O)Cn2c(=O)oc3cc(S(=O)(=O)N4CCCCCC4)ccc32)cc1	i	112.7*	5.1%	-1.1%	i	1.3%
Cc1ccc(OCCCn2c(-c3ccc(Cl)cc3)nc3ccccc3c2=O)c(C)c1	i	-7.0	x	-5.9%	i	14.6%
Cc1ccccc1Cn1c(C(=O)O)c(CNCc2cccc(F)c2)c2ccccc21	i	-13.7	1.4%	i	i	-3.6%
O=S(=O)(Nc1cnc2ccccc2c1)c1ccc(NCc2ccc(Br)cc2O)cc1	x	x	-3.6%	x	x	x
Cc1ccc(C)c(S(=O)(=O)NCCc2csc(-c3ccc(Cl)cc3)n2)c1	i	73.6*	22.5%	-9.6%	i	-3.7%
Cc1cccc(N(CC(=O)Nc2ccc(Br)cc2)S(C)(=O)=O)c1C	i	23.8	-1.1%	0.2%	i	-0.4%
CC(=O)c1cc(-c2ccc(F)cc2)n(CCC(=O)NCc2ccccc2C)c1C	i	-9.7	x	-6.4%	i	-0.5%
COc1ccc(OC)c(NC(=O)c2c(NCc3ccc(C)o3)sc3c2CCCCC3)c1	i	-19.2	u	u	i	1.1%
Cc1ccc(-n2ncc3c(NCCc4ccccc4)ncnc32)cc1	i	93.5*	0.1%	i	i	-2.4%
COc1cc(NS(=O)(=O)c2ccc3c(c2)CCN3S(C)(=O)=O)cc(OC)c1	i	u	u	7.2%	i	-5.7%
CN1C(=O)C(C)(C)c2cc(S(=O)(=O)N3CCCC3C(=O)Nc3ccc(F)cc3)ccc21 (stereo unspecified)	i	-2.2	16.2%	3.1%	i	2.7%
CC(C)c1ccc(NC(=O)c2cc(S(=O)(=O)NCCc3ccccc3)ccc2F)cc1	i	-4.0	4.7%	-19.6%	i	-0.8%
Cc1cc(C)cc(NC(=O)c2ccc3oc(=O)c(S(=O)(=O)c4ccc(F)cc4)cc3c2)c1	i	102.8*	8.0%	-3.8%	i	0.0%
CNC(=O)c1c[nH]c2ccc(S(=O)(=O)Nc3cccc(Cl)c3C)cc2c1=O	i	-4.3	-1.8%	i	i	1.4%
O=S(=O)(Nc1cccc(-c2ccc(N3CCCCC3)nn2)c1)c1ccc(F)cc1F	i	16.8	-19.3%	-6.7%	i	-0.1%
